Most compounds without a hit are left out; they make up all but 1.9% or so of the library.
HMGR II inh – blocks class II HMG-CoA reductase of Enterococcus faecalis; inhibition, % at 10 µM; purified E. faecalis HMGR, NADPH absorbance 340 nm kinetic; 0.41% of 190,000 active;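 active = inhibition above a set limit, the median over all tested compounds plus 3 SD, cut at about 9.5% in these data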;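 note: enzyme runs in reverse so mevalonate oxidation gives rising NADPH absorbance; 0% = complete reaction with DMSO and 100% = background rate lacking mevalonate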
m-calpain inh – inhibitors of pig calpain II; purified calpain II, fluorogenic peptide substrate, 30 min; inhibition, % at 16 µM; 0.37% of 220,000 active; AID 1236;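 active = inhibition above about 50%, limit read from the data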
EP2 antag – inhibitors of human EP2 prostaglandin E2 receptor; C6 glioma cells expressing human EP2, cAMP TR-FRET; cells stimulated with saturating PGE2; inhibition, % at 25 µM; 0.52% of 260,000 active; AID 1422;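 active = percent inhibition above 40 after rounding to a whole number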;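 note: rat C6 glioma host cells with rolipram phosphodiesterase inhibitor present; the protocol text gives 20 µM as final concentration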
Target sequence (P43116 whole entry, looked up): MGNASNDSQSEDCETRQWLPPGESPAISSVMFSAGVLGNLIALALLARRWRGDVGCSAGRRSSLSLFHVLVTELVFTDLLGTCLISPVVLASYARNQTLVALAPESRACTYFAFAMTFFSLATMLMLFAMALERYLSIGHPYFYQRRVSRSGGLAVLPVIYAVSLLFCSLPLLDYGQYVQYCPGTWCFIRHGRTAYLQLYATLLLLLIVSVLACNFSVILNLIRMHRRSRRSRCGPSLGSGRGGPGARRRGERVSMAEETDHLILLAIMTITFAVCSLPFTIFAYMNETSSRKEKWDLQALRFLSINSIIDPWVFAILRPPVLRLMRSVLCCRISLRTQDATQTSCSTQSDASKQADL
Furin inh – inhibitors of human furin; P09958; purified furin, fluorogenic substrate cleavage; inhibition, % at 20 µM or 30 µM; 0.061% of 220,000 active; in the data active = inhibition above about 25%
EP2 modulator – modulators of human EP2 prostaglandin E2 receptor | induction, % at 25 µM | 0.83% of 260,000 active | EP2-expressing cells, cAMP HTRF FRET, PGE2 co-stimulation;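 active = compounds whose cAMP rise, as percent of the full-agonist control response, exceeds 60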;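 note: rat C6 glioma line stably carrying human EP2 under a CMV promoter; the protocol text gives 20 µM as final concentration; 100% = response of wells given 1 µM PGE2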
EP2 cAMP induct – EP2 receptor cAMP induction, counter-screens negative | shares compounds with EP2 modulator | 47% of 1,300 active | calls only at 20 µM (by protocol) | C6 glioma EP2 cells, cAMP HTRF induction; plus low (about EC15) PGE2 agonist;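 active = cAMP induction above 50% in the main assay while under 30% in all four parallel counter assays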;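 note: rat C6 glioma cells stably expressing human EP2 receptor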
Numbers without * were called inactive; i = inactive; . = no result given; + = active, no number; ! = repeats disagree.

SMILES	HMGR II inh	m-calpain inh	EP2 antag	Furin inh	EP2 modulator	EP2 cAMP induct
CCCCCn1c(CN2CCN(c3cc(Cl)ccc3C)CC2)nc2c1c(=O)[nH]c(=O)n2C	-6	39	6	-12	78*	i
Nc1nc(Cc2ccccc2)nc(Cc2ccccc2)c1-c1ccccc1	.	.	39	.	67*	i
COc1ccc(N(CC(=O)N2CCC(C)CC2)S(=O)(=O)c2ccc(F)cc2)cc1	.	.	10	.	17	.
CCCn1c(SCC(=O)Nc2ccccc2C)nnc1-c1ccncc1	.	.	8	.	-18	.
COC(=O)c1c(NC(=O)c2ccccc2)sc(C(=O)NC2CCCCC2)c1C	.	.	6	.	-16	.
COCCCn1c(C)nnc1SCC(=O)Nc1ccc(C)cc1	.	.	8	.	12	.
CC(C)[C@H]1CN(Cc2ccco2)CCN1Cc1ccccn1	.	.	.	.	20	.
Cn1c(=O)c2c(nc(CN3CCN(c4ccccc4)CC3)n2Cc2c(F)cccc2Cl)n(C)c1=O	-6	-10	2	-23	71*	i
O=C(OCc1ccc(Cl)cc1)c1cccnc1Cl	0	-21	13	-36	-34	.
O=C(Cn1nc(-c2cccc3ncccc23)oc1=O)N1CCCCCC1	.	.	5	.	-56	.
Cc1ccc(O)c(C2=Nc3ccccc3N=C(c3cccs3)C2)c1	0	-4	-1	-13	69*	i
O=C(CSc1nc2ccccc2o1)Nc1cc(C(F)(F)F)ccc1N1CCOCC1	-1	-3	17	-9	80*	+
CCOc1ccc(NC(=O)CSc2nnc(C(C)C)n2C)cc1	.	.	13	.	-7	.
CCSc1nc2c(c(=O)[nH]c(=O)n2C)n1Cc1ccc(Cl)cc1	-2	-9	11	-20	66*	i
Cc1cc(C)c(C)c(Cn2c(CO)nc3ccccc32)c1C	2	-9	5	-18	80*	+
COc1cccc(C2c3[nH]c4ccccc4c3CCN2Cc2cnc(C)s2)c1OC (stereo not drawn)	-1	-28	2	-18	32	.
Cc1ccccc1C(=O)Nc1ccccc1N1CCCCC1	-5	16	7	-30	60	+
Cc1ccc2oc(=O)n(Cc3ccccc3OC(C)C)c2c1	0	46	13	-13	67*	+
COc1ccc(-c2nc(NC(C)=O)sc2-c2ccc(OC)cc2)cc1	6	39	12	-23	56	i
CCOP(=O)(OCC)c1nc(-c2ccc(C)cc2)oc1NCc1ccccc1	-4	-112	10	-14	81*	+
CCOP(=O)(OCC)c1nc(-c2cccc3ccccc23)oc1NCc1ccc(OC)cc1	2	i	9	-88	71*	i
CCCn1c(SCC(=O)Nc2cccc(C)c2)nnc1-c1ccncc1	.	.	8	.	-33	.
CC(C)N(Cc1nc(-c2ccccc2)no1)C(=O)c1ccc(Cl)cc1	-5	21	7	-13	2	.
COC(=O)c1ccccc1NC(=O)c1cnn2c(C(F)F)cc(C3CC3)nc12	-3	-67	13	21	76*	i
COc1cc2[nH]c(=O)c(C(=O)NCC3CCCO3)c(O)c2cc1OC (stereo not drawn)	.	.	13	.	-23	.
SMILES	HMGR II inh	m-calpain inh	EP2 antag	Furin inh	EP2 modulator	EP2 cAMP induct
COc1ccc(C(=O)Nc2ccc(OC)c(OC)c2)cc1	-6	2	8	-23	12	.
CCn1c2cc(C)oc2c2cnn(CC(=O)NC3CCCCC3C)c(=O)c21 (stereo not drawn)	.	.	.	.	-47	.
O=C1/C(=N/n2cnnc2)c2ccccc2N1Cc1ccccc1	-2	6	11	-26	12	.
O=C(O)Cn1cnc2c(oc3ccccc32)c1=O	.	-24	8	-25	-7	.
C[C@H](C(=O)c1ccccc1)[C@@H](c1ccccc1)N1CCOCC1	.	.	12	.	56	+
Fc1ccc(-c2cc(-c3ccccc3)nc(-n3cccn3)n2)cc1	-4	30	12	-8	41	+
CCOCCCNc1cc(C)nc2c(-c3ccc(OC)cc3)c(C)nn12	.	.	.	.	-39	.
C[C@]12CC[C@H]3[C@@H](CCC4=CC(=O)CC[C@@]43C)[C@@H]1CC[C@@H]2C(=O)CO	-2	-9	13	-10	-1	.
CNC(=S)NCc1ccc2[nH]c3c(c2c1)CCCC3	-2	-16	6	-18	-11	.

Assay outcomes (PubChem)
